# Laboratory results from PubChem BioAssay (EPA / NIEHS).
# Records with an inconclusive call do not appear. Active and inactive are the calls of the source. Rule for the calls, unless noted: active = hit-call score of the fitted dose curve at least 0.9, where 1 is the maximum; inconclusive = response in the unintended direction; inactive = score below 0.9.
# Assays:
# [1] = tested on: Sodium/Iodide Symporter (NIS), SLC5A5 (gene 6528); assay: CPHEA_Stoker_NIS_Inhibition_RAIU: CPHEA's Radioactive Iodide Uptake (RAIU) Assay for Sodium/Iodide Symporter (NIS) Inhibition, Stoker and Laws Labs (AID 2283841)
# In short: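 Test chemicals, six concentrations from 0.001 to 100uM in 0.5% DMSO, were co-incubated with carrier-free 125I (final 329pM) on hNIS-HEK293T-EPA monolayers in pH 7.4 HEPES-buffered HBSS. Plates stood 2 hours at room temperature, then were washed cold and counted.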
# [2] = CPHEA_Stoker_NIS_Cytotoxicity: Cytotoxicity Assessment for CPHEA's Radioactive Iodide Uptake (RAIU) Assay for Sodium/Iodide Symporter (NIS) Inhibition, Stoker and Laws Labs (AID 2283897)
# In short: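 Viability in hNIS-HEK293T-EPA cells is scored as a drop in luciferase-detected ATP following 2-hour room-temperature exposure (0.001–100uM; triplicate wells, three cell passages), with DMSO as negative control.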
# [3] = target: zebrafish Thyroid Hormone Receptor beta (TRb), thrb (gene 30607) (UniProt Q9PVE4); assay: ATG_zfTRb_XSP2: Attagene TRANS-FACTORIAL Multi-Species (XSP1) HepG2 Assay for zebrafish Thyroid Hormone Receptor beta (TRb) (AID 2283836)
# In short: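 Human liver HepG2, transient MRTU transfection (NR-Gal4 chimeras, GAL4-UAS reporters); 24 h compound exposure; total RNA → oligo(dT) RT → PCR → 6-FAM label → HpaI cut → CE fluorescence. DMSO = negative control/baseline.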
# [4] = target: frog Thyroid hormone Receptor alpha (TRa), thra-a (gene 397942) (UniProt P15204); assay: ATG_frTRa_XSP2: Attagene TRANS-FACTORIAL Multi-Species (XSP2) HepG2 Assay for frog Thyroid hormone Receptor alpha (TRa) (AID 2283839)
# In short: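 Read-out: fluorescent reporter-transcript fragments resolved by capillary electrophoresis after RT-PCR and HpaI cut. Human HepG2 liver cells carry a transfected frog TRα-Gal4 chimera driving a UAS reporter; 24 h exposure, DMSO baseline, positive-direction fit.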
# [5] = CEETOX_H295R_11DCORT_noMTC: CeeTox H295R High-throughput Steroidogenesis Assay for 11-Deoxycortisol (11DCORT), maximum tolerated concentration (MTC) filtered results only (AID 2283911; active = hit-call score of the fitted dose curve at least 0.9, where 1 is the maximum; inactive = score below 0.9); details: actives raise or lower the signal
# In short: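 H295R, OECD 456-based; 10 uM forskolin 48 h → compound (0.1% DMSO) 48 h → medium extracted, 11DCORT by LC-MS/MS. Gain/loss vs DMSO control, all concentrations kept regardless of MTT viability.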
# [6] = CEETOX_H295R_OHPREG_noMTC: CeeTox H295R High-throughput Steroidogenesis Assay for OH-Pregnenolone (OHPREG), maximum tolerated concentration (MTC) filtered results only (AID 2283912; active = hit-call score of the fitted dose curve at least 0.9, where 1 is the maximum; inactive = score below 0.9); details: actives raise or lower the signal
# In short: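 Steroidogenesis in H295R cells (OECD 456, modified): after 48 h forskolin priming and 48 h chemical treatment, secreted 17alpha-hydroxypregnenolone is measured by HPLC-MS/MS. Activity is fitted in both directions against DMSO; concentrations are not filtered by MTT-based MTC.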
# [7] = CEETOX_H295R_OHPROG_noMTC: CeeTox H295R High-throughput Steroidogenesis Assay for OH-Progesterone (OHPROG), maximum tolerated concentration (MTC) filtered results only (AID 2283914; active = hit-call score of the fitted dose curve at least 0.9, where 1 is the maximum; inactive = score below 0.9); details: actives raise or lower the signal
# Description: CEETOX_H295R is a cell-based, multiplexed-readout assay that uses H295R, a human adrenal gland cell line, with measurements taken at 48 hours after chemical dosing in a 96-well plate.CEETOX_H295R_OHPROG_noMTC is one of 12 assay component(s) measured or calculated from the CEETOX_H295R assay (11 hormones and 1 viability assay). It is designed to make measurements of hormone induction, a form of inducible reporter, as detected with […] by HPLC-MS-MS technology. The concentrations for these components have not been pre-filtered for the maximum tolerated concentration (MTC) based on the MTT assay (_noMTC).Data from the assay component CEETOX_H295R_OHPROG_noMTC was analyzed into 1 assay endpoint. This assay endpoint, CEETOX_H295R_OHPROG_noMTC, was analyzed with bidirectional fitting relative to DMSO as the negative control and baseline of activity. […]
# Cell culture and media preparation procedures were conducted in accordance with OECD Test No. 456 guidelines, with minor modifications. […] For steroid quantification, media samples were shipped to OpAns, LLC (Durham, NC) on dry ice, and samples were thawed to room temperature prior to liquid-liquid extraction. […] Steroid hormones were separated by HPLC, eluted using a reverse phase C18 gradient with electrospray positive ionization, followed by quantification by tandem mass spectrometry (MS/MS). Data were acquired on a MassHunter Workstation Acquisition version B03.01 (Agilent Technologies, Inc.) and processed using MassHunter Quantitative Analysis for QQQ. Accuracy was determined for each hormone analyte from 3 standards to determine upper and lower limits of quantification (ULOQ and LLOQ, respectively) using a 7-point standard curve. Precision and accuracy of the extraction and quantification methods were calculated as the percent relative standard deviation (%RSD) of the spiked standards and percent spiked standard recovered, respectively. […] Test medium was removed following chemical exposure, and cell viability was evaluated in the same wells by MTT. […]
# [8] = ATG_XTT_Cytotoxicity_XSP2: Cytotoxicity Assessment in the Attagene TRANS-FACTORIAL Multi-Species (XSP2) HepG2 Assay (AID 2283837)
# In short: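 HepG2 cells, transiently transfected with multiple reporter constructs, exposed to chemical for 24 h. Cell number assessed with XTT fluorescence read-out; loss of signal fitted relative to DMSO.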
# [9] = target: human Thyroid hormone Receptor alpha (TRa), THRA (gene 7067) (UniProt P10827); assay: ATG_hTRa_XSP2: Attagene TRANS-FACTORIAL Multi-Species (XSP2) HepG2 Assay for human Thyroid hormone Receptor alpha (TRa) (AID 2283838)
# Description: ATG_XSP2_multi-species_TRANS is a cell-based, multiplexed assay created by modifying the existing Attagene TRANS-FACTORIAL system to include a panel of nuclear receptors from some or all the following species: human (Homo sapiens), mouse (Mus musculus), frog (Xenopus laevis), zebrafish (Danio rerio), chicken (Gallus gallus), and turtle (Chrysemys picta). The ECOTOX-FACTORIAL format uses HepG2, a human liver cell line, with measurements taken at 24 hours after chemical dosing in a 24-well plate. Xsp2 included 3 nM 6-alpha-fluorotestosterone and 1.5 nM norgestrel to stimulate the androgen receptor.ATG_hTRa_XSP2 is one of 29 assay components measured or calculated from the ATG_XSP2_multi-species_TRANS assay. It is designed to make measurements of mRNA induction, a form of inducible reporter, as detected with fluorescence intensity signals by Reverse transcription polymerase chain reaction (RT-PCR) and Capillary electrophoresis technology.The assay endpoint ATG_hTRa_XSP2 was analyzed in the positive analysis fitting direction relative to DMSO as the negative control and baseline of activity. […] Furthermore, this assay endpoint can be referred to as a primary readout, because this assay has produced multiple assay endpoints where this one serves a reporter gene function. […]
# [10] = target: human Thyroid hormone Receptor beta (TRb), THRB (gene 7068) (UniProt P10828); assay: ATG_hTRb_XSP2: Attagene TRANS-FACTORIAL Multi-Species (XSP2) HepG2 Assay for human Thyroid hormone Receptor beta (TRb) (AID 2283840);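 note: actives raise reporter mRNA so potency reflects agonist-like gain of signal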
# In short: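 Read-out: reporter mRNA induction (RT-PCR, 6-FAM labeling, capillary electrophoresis), gain-of-signal relative to DMSO baseline. Transiently transfected HepG2 TRANS multiplex (NR-Gal4 chimeras, GAL4-UAS reporters), 24 h chemical exposure; medium contained 3 nM 6-alpha-fluorotestosterone plus 1.5 nM norgestrel.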
# frog Thyroid hormone Receptor alpha (TRa), thra-a (gene 397942), sequence (P15204 whole entry, looked up, the tested form may be a part): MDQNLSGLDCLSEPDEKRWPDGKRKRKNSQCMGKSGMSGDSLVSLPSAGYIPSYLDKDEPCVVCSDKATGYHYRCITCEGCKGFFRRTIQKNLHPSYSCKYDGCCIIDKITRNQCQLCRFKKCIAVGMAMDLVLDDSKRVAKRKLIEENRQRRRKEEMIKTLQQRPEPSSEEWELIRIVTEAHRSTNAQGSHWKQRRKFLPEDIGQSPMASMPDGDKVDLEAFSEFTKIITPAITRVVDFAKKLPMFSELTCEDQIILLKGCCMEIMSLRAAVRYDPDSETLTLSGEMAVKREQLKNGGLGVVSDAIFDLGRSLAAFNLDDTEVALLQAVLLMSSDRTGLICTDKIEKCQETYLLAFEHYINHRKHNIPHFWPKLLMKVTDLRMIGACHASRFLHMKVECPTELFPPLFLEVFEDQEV
# human Thyroid hormone Receptor alpha (TRa), THRA (gene 7067), sequence (P10827 whole entry, looked up): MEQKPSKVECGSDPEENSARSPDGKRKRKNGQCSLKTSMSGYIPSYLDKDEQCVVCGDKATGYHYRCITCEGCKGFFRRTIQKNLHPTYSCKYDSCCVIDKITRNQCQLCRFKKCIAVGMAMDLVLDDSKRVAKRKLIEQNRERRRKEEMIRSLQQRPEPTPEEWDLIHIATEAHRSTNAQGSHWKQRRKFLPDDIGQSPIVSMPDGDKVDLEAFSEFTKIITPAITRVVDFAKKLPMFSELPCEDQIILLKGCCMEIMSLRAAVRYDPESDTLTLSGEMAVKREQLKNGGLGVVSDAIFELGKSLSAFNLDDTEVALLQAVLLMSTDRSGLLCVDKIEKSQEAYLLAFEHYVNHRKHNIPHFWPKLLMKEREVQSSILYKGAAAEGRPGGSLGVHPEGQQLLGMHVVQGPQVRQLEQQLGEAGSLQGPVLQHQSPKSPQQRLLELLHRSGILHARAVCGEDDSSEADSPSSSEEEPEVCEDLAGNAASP
# zebrafish Thyroid Hormone Receptor beta (TRb), thrb (gene 30607), sequence (Q9PVE4 whole entry, looked up, the tested form may be a part): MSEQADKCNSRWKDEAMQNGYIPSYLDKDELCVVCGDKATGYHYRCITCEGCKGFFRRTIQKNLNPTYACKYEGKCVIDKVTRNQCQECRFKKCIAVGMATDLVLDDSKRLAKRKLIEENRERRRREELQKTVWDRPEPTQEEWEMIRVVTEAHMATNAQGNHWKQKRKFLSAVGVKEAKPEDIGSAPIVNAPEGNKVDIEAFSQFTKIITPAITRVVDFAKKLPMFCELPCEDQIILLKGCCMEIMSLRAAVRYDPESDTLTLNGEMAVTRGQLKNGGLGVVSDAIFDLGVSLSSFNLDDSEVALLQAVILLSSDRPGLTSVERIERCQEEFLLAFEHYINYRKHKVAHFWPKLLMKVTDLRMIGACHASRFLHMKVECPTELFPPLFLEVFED
# human Thyroid hormone Receptor beta (TRb), THRB (gene 7068), sequence (P10828 whole entry, looked up, the tested form may be a part): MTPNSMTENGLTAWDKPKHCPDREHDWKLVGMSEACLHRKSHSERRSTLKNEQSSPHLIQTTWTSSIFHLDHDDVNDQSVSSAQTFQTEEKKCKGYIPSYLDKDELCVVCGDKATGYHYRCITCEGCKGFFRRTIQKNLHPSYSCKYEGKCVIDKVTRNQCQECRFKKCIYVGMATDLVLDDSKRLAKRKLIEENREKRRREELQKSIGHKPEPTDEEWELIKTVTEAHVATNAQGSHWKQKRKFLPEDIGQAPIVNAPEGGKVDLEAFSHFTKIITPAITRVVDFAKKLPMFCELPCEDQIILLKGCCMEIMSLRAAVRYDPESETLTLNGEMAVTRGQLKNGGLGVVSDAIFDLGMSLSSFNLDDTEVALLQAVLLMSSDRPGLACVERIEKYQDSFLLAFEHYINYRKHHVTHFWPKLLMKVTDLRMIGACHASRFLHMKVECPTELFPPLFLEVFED
smiles,measurement,setting,value
CCCCC(CC)COC(=O)CC(C(=O)OCC(CC)CCCC)S(=O)(=O)O (stereo not given),outcome,[1],inactive
same,outcome,[2],inactive
CC(C)(C)c1cc(O)c(C(C)(C)C)cc1O,outcome,[3],inactive
same,outcome,[4],inactive
same,outcome,[1],inactive
same,outcome,[2],inactive
Cc1oc(-c2ccccc2)nc1CCOc1cccc2c1ccn2CCC(=O)O,outcome,[2],inactive
same,AC50,[5],9.6 µM (active)
same,outcome,[6],inactive
same,outcome,[7],inactive
C=CCOC(=O)c1ccccc1C(=O)OCC=C,outcome,[3],inactive
same,outcome,[8],inactive
same,outcome,[9],inactive
same,outcome,[4],inactive
same,outcome,[10],inactive
same,outcome,[6],inactive
same,outcome,[7],inactive
CCCc1cc(=O)[nH]c(=S)[nH]1,outcome,[3],inactive
same,outcome,[9],inactive
same,outcome,[4],inactive
Oc1ccc2c(c1)OC[C@@H](N1CCC(O)(c3ccc(F)cc3)CC1)[C@H]2O,outcome,[1],inactive
same,outcome,[2],inactive
O=c1c(O)c(-c2ccc(O)c(O)c2)oc2cc(O)cc(O)c12,outcome,[1],inactive
same,outcome,[2],inactive
Cc1ccc(C)c(C)c1,outcome,[2],inactive
Oc1ccc2ccccc2c1N=Nc1ccccc1,outcome,[1],inactive
same,outcome,[2],inactive
O=C(N[C@@H](Cc1ccccc1)[C@@H](O)C(=O)N1C[C@@H](O)[C@@H](O)C1)c1cc2cc(Cl)ccc2[nH]1,outcome,[2],inactive
Nc1ccccc1N,outcome,[1],inactive
same,outcome,[2],inactive
COc1ccc(S(=O)(=O)N2C(=O)[C@@](c3ccccc3OC)(N3C[C@H](O)C[C@H]3C(=O)N(C)C)c3cc(Cl)ccc32)c(OC)c1,outcome,[1],inactive
same,outcome,[2],inactive
CC(=O)C(C)=CC1C(C)=CCCC1(C)C (stereo not given),outcome,[3],inactive
same,outcome,[8],inactive
same,outcome,[4],inactive
CCc1c(C(=O)NN2CCCCC2)nn(-c2ccc(Cl)cc2Cl)c1-c1ccc(Br)cc1,outcome,[2],inactive
NC(=O)Cn1c(=O)cc(CCN2CCN(c3nccc4sccc34)CC2)c2ccc(F)cc21,outcome,[1],inactive
same,outcome,[2],inactive
FC(F)(F)C(F)(F)C(F)(F)C(F)(F)C(F)(F)C(F)(F)CCI,outcome,[1],inactive
same,outcome,[2],inactive
O=C(OCCCCCOC(=O)c1ccccc1)c1ccccc1,outcome,[2],inactive
same,outcome,[5],inactive
same,outcome,[6],inactive
same,outcome,[7],inactive
CN[C@H]1CC[C@@H](c2ccc(Cl)c(Cl)c2)c2ccc(S(N)(=O)=O)cc21,outcome,[2],inactive
